Bioassay records as filed in PubChem BioAssay.
Most compounds without a hit are left out; they make up all but 7.4% or so of the library.
NPC1 prom act = activators of NPC1 promoter; Huh7 NPC1 promoter luciferase reporter, 24 h; Potency, µM (series often up to 9.22 µM), inactives show at the top dose activation, actives largely listed as activators; 320,000 tested, 2.4% active; note: % of control where 0% means no effect; nearly all actives have a fitted effect of over 60% in size
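NPC1 promoter–luciferase Huh7 cells; 24 h compound; luminescence.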
FLuc modulator = firefly luciferase modulation, counter-screen for miR-21 project; P08659; purified FLuc, Km substrates, luminescence inhibition; Potency, µM (series often up to 57.5 µM), without a hit: at the top dose activity change, negative = inhibition, hits mostly inhibitors; 360,000 tested, 6.9% active;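 note: plate controls were vehicle for no effect and reference inhibitor for full effect; nearly all actives have a fitted effect of over 55% in size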
Target sequence (P08659 whole entry, looked up): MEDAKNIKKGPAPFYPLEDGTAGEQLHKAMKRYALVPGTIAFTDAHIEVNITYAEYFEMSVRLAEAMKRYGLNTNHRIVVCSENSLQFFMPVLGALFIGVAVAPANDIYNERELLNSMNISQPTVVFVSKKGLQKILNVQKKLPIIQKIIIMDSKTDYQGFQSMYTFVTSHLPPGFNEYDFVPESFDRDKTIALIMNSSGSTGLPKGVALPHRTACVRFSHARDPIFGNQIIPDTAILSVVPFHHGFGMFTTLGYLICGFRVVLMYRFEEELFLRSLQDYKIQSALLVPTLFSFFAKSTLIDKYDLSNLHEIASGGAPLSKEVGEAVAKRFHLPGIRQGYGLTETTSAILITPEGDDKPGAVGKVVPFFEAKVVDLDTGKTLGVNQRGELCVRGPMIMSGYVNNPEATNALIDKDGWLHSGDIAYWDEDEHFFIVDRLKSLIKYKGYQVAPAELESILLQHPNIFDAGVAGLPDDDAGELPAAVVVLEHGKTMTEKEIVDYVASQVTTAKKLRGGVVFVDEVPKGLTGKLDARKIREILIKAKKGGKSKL
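Biochemical qHTS of compounds, final roughly 60 µM downward over six points, against 10 nM purified firefly luciferase using Km concentrations of substrates (10 uM D-luciferin, 10 uM ATP) in Tris acetate pH 7.5 buffer; luminescence output.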
Rab9 prom act = activators of Rab9 promoter | Potency, µM (highest dose often 9.22 µM), for inactives: top-dose activation, negative = inhibition, actives largely listed as activators | Huh7 Rab9 promoter-luciferase reporter, luminescence, 24 h | AID 485297 | 320,000 tested, 2.8% active; note: % of control where 0% means no effect; nearly all actives have a fitted effect of over 60% in size
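Huh7 cells stably carrying Rab9 promoter–luciferase reporter, plated 1500 cells/well, compound added after 2 h and incubated 24 h at 37 °C; luciferase luminescence then read after 10 min with detection reagent.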
SMN2 splice up = increases expression of the SMN2 splice variant. HEK293 SMN2-luciferase splicing reporter, luminescence, 30-36 h. Potency, µM (highest dose often 46.1 µM), inactives show at the highest dose activity change, positive = activation, hits mostly activators. 210,000 tested, 2.8% active. AID 1458; note: % of control where 0% means no effect; nearly all actives have a fitted effect of over 55% in size
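qHTS luciferase splicing reporter: luminescence rises when SMN2 exon 7 is included in transfected HEK293 cells. Compound exposure lasted 30-36 h at 37C, with 4.5 mM final sodium butyrate as control, followed by a ONE-Glo read.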
ELG1 genotoxic = induces genotoxicity in HEK293T cells with luciferase-tagged ELG1; HEK293T ELG1-luciferase reporter, luminescence, 16 h; AID 504466; 330,000 tested, 1.3% active; Potency, µM (doses to about 46 µM), for the others: at the top dose activity change, positive = activation, actives largely listed as activators; note: % of control where 0% means no effect; nearly all actives have a fitted effect of over 60% in size
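HEK293T cells expressing luciferase-tagged ELG1 were exposed to compound or DMSO vehicle for 16 hr at 37 °C and 5% CO2. Luciferase activity was then measured with ONE-Glo after 30 min at room temperature.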
* marks the source's active call; other numbers are inactive results; ? = inconclusive; · = no result shown; [ ] = dose if it differs, or a comment. Calls come from the whole dose curve; as a rule, active = well fitted curve in the direction sought with a large enough effect; inconclusive = small, poorly fitted or top-dose-only effect, or another doubt; inactive = no such curve, though single readings can be large; an effect the other way counts as inactive or inconclusive. Potency is the fitted concentration of half-maximal effect.

SMILES	NPC1 prom act	FLuc modulator	Rab9 prom act	SMN2 splice up	ELG1 genotoxic
Cc1nn(-c2ccccc2)c(OC(=O)c2ccccc2F)c1S(=O)(=O)c1ccccc1	·	?	·	-4.1%	·
Cc1ccc(C)c(Nc2cc(C(=O)NC3CCCCC3)c3ccccc3n2)c1	·	-3.7%	·	5.4%	·
COc1ccc2[nH]c(-c3ccccc3)cc2c1	1.58µM*	6.01µM*	0.891µM*	·	?
CC(C)Cc1nc2ccc(N)cc2[nH]1	-4.0%	5.6%	-6.7%	·	3.3%
O=C(N/N=C/c1cccc2ccccc12)c1cccc(F)c1	26.1%	21.3µM*	28.1%	·	23.9%
Brc1ccccc1-c1nc2c3ccccc3ncn2n1	?	?	3.16µM*	·	13.3%
COc1cccc(CC(=O)Nc2ccc3nc(C)sc3c2)c1	27.6%	16.9µM*	14.1%	5.9%	17.1%
CCOC(=O)c1c(-c2ccc(C)cc2)csc1NC(=O)c1cc(=O)c2cc(C)c(C)cc2o1	·	0.3%	·	0.2%	·
CC1C/C(=C/c2ccco2)C(=O)/C(=C/c2ccco2)C1 (centres undefined)	-0.8%	?	-1.2%	-2.4%	?
Clc1ccc(-c2csc(N/N=C\c3cccnc3)n2)cc1	7.6%	?	4.3%	-23.6%	0.2%
CCOc1ccc(-c2nc(CCl)cs2)cc1OC	10.1%	16.9µM*	8.4%	-10.2%	?
O=C(Nc1ccc(Cl)c(Cl)c1)Nc1ccccc1O	3.98µM*	6.01µM*	3.98µM*	·	?
Cc1csc(NC(=O)c2ccco2)n1	1.3%	-2.2%	2.9%	-7.4%	-0.9%
CC(C)C(=O)Nc1ccc(NC(=O)c2ccc3c(c2)OCO3)cc1	5.1%	-5.4%	9.2%	·	?
Cc1cccc(/C=N/NC(=O)C[n+]2ccccc2)c1	-2.3%	2.7%	1.2%	·	0.8%
CCn1c(SCC(=O)c2ccccc2)nnc1-c1cnccn1	?	21.3µM*	?	?	16.4µM*
O=C(NC(=S)Nc1ccc(Br)cn1)c1cccs1	?	3.79µM*	?	12.6µM*	?
S=C(Nc1ccccc1)Nc1ccc(Br)cn1	-7.9%	-1.0%	4.1%	-24.3%	3.0%
Cc1occc1C(=O)Nc1ccc2c(c1)OCO2	3.55µM*	23.9µM*	2.82µM*	12.6µM*	20.6µM*
Clc1ccccc1-c1nnc(-c2cccs2)o1	2.24µM*	9.53µM*	1.26µM*	11.2µM*	?
O=C1Cc2cc([N+](=O)[O-])ccc2N1c1c(Cl)cccc1Cl	-0.8%	0.0%	-16.1%	·	0.4%
O[C@@H](c1cc(-c2ccc(Cl)cc2)nc2ccccc12)C1CCCCN1 (some centres undefined)	·	·	·	0.7%[9.22 µM]	·
S=c1[nH]nc(-c2ccc3ccccc3n2)o1	-1.1%	?	-2.2%	-19.5%	10.5%
Cn1cccc1C(=O)NC(=O)COC(=O)CC12CC3CC(CC(C3)C1)C2	1.0%	16.9µM*	-3.8%	-7.4%	5.8%
CC(=O)c1sc(Nc2cccc(C)c2)nc1C	20.0%	21.3µM*	?	?	?
SMILES	NPC1 prom act	FLuc modulator	Rab9 prom act	SMN2 splice up	ELG1 genotoxic
O=C(N/N=C/C(Br)=C\c1ccccc1)c1n[nH]c2c1CCC2	?	2.39µM*	19.9%	12.6µM*	2.31µM*
O=C(/C=C/c1cn(-c2ccccc2)nc1-c1cccnc1)c1ccco1	-5.3%	9.53µM*	-7.9%	-37.0%	-13.9%
O=C(CCS(=O)(=O)c1cccc2nonc12)Nc1ccc(F)cc1F	·	-0.9%	·	·	·
O=C(Nc1ccc2c(c1)OCO2)c1cc(-c2cccc(O)c2)on1	6.5%	2.13µM*	-2.1%	·	9.8%
COc1ccccc1-c1ccc(SCC(=O)NCCc2ccccc2)nn1	-3.1%	-11.5%	22.0%	-4.6%	-1.8%
CC(C)CCN1C(=O)C2(OCCCO2)c2cc(Cl)ccc21	-1.9%	1.2%	-1.1%	·	0.5%
COc1cccc(C(=O)Nc2cc(Cl)c(O)c(Cl)c2)c1	?	15.1µM*	11.6%	·	7.9%
O=C(COC(=O)Cc1c(F)cccc1Cl)NC(=O)c1ccccc1	-2.1%	?	0.7%	·	13.0%
Cc1cccc(SCC(=O)Nc2ccc3c(c2)OCCO3)c1	2µM*	?	3.98µM*	·	-0.8%
COc1ccc(S(=O)(=O)Nc2ccc3c(c2)C(=O)N([C@H](C)CO)C[C@H](C)[C@@H](CN(C)S(=O)(=O)c2cccs2)O3)cc1	·	·	·	·	-0.3%
O=C(N/N=C\c1ccco1)Nc1cccc(Cl)c1	3.16µM*	19µM*	2.51µM*	10µM*	?
NCCCCC(NC(=O)C1CCCN1C(=O)C1CSSCC(N)C(=O)NC(Cc2ccc(O)cc2)C(=O)NC(Cc2ccccc2)C(=O)NC(CCC(N)=O)C(=O)NC(CC(N)=O)C(=O)N1)C(=O)NCC(N)=O (centres undefined)	-4.9%	2.2%	-1.1%	-14.5%	-0.2%
CCOC(=O)c1ccc(-c2ccc(/C=N/NC(=O)Cc3nnc(N)s3)o2)cc1	2.51µM*	?	3.16µM*	·	14.1%
CCc1ccc(NC(=O)C(=O)N/N=C(\C)CC(=O)Nc2ccc(OC)cc2)cc1	0.0%	?	-0.5%	0.8%	6.5%
Cc1ccc(C(=O)CSc2nnnn2C(C)C)c(C)c1	2.82µM*	0.675µM*	2.82µM*	0.794µM*	?
Cc1ccc(O)c(NC(=O)/C=C/C(=O)O)c1	-3.7%	2.9%	-3.0%	-18.2%	0.8%
O=C(NC1CCCC1)c1ccc2nc(-c3ccco3)c(-c3ccco3)nc2c1	0.3%	13.5µM*	6.6%	·	-4.4%
COCC(=O)N1CCC2(CC1)CCN(c1ccncc1)CC2	·	·	·	-15.0%	·
Cc1cccc(N2CCN(C(=O)C3CCC(=O)N(C4CC4)C3)CC2)c1C (centres undefined)	3.3%	-12.5%	1.9%	·	-1.7%
C/C(=N\NC(=O)c1nc2ccccn2c1C)c1ccco1	?	?	2.51µM*	262.7%	?
Cc1nc(N2CCCC2)c2c(C(=O)Nc3cccc(C)c3C)c(C)oc2n1	·	-11.0%	·	·	·
O=c1oc2ccccc2cc1-c1nc(-c2cccs2)cs1	9.6%	?	16.4%	-0.2%	?
CC(=O)N1CCN(Cc2nc3cc(NC(=O)c4ccc(Cl)cc4)ccc3n2C)CC1	-5.3%	?	1.8%	-45.0%	-2.8%
Brc1ccc(-c2nc(-c3ccncc3)no2)o1	?	?	?	?	18.4µM*
Cc1c(C(=O)N2CCC3(CC2)CC(=O)c2ccccc2O3)cccc1[N+](=O)[O-]	-3.1%	0.6%	-5.4%	·	-4.1%
O=C(c1cc2cc([N+](=O)[O-])ccc2oc1=O)N1CCOCC1	-31.8%	2.39µM*	-33.0%	·	-3.4%
Cc1ccc(C(=O)O)cc1NC(=S)NC(=O)c1ccc(-c2ccccc2)cc1	?	1.51µM*	?	·	?
ClCc1csc(N/N=C/c2cccs2)n1	3.8%	15.1µM*	20.7%	·	1.3%
